For five compounds, Potency and activity, negative = inhibition results are on record in PubChem BioAssay (NCATS).

Experiment [1] addresses ATP-dependent 6-phosphofructokinase (Trypanosoma brucei brucei) (UniProt O15648). Description: qHTS Assay to Find Inhibitors of T. brucei phosphofructokinase: hit validation (AID 492961).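 Note: luminescence reports ADP formed as PFK phosphorylates fructose-6-phosphate with ATP; % is set by controls: 0 for no effect and ±100 for the full control effect.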 The procedure, abridged:
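ADP-Glo luminescence read-out of ADP formed by 1.25 nM PFK from 0.1 mM ATP and 0.5 mM F6P (TEA pH 8.0, 45 min, RT). Compounds titrated; activity normalized to no-enzyme and full-enzyme controls.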

Experiment [2] in a line: qHTS profiling for inhibitors of Plasmodium falciparum proliferation (AID 504749).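 For activity, negative = inhibition: 0% = DMSO vehicle and full inhibition = artemisinin control.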 Note: nearly all actives have a fitted effect of over 60% in size. Note: potency is the fitted concentration of half-maximal effect. To be noted: P. falciparum in erythrocytes, SYBR Green DNA, 72 h. The procedure, abridged:
(§1)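 Three-day growth assay of blood-stage parasites in erythrocytes (0.3% parasitemia, 2.5% hematocrit) at 37 C, 5% CO2, quantified by SYBR Green DNA staining after overnight detergent lysis.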

The test system of a further experiment is 3D7. Described as above. As to conditions: P. falciparum in erythrocytes, SYBR Green DNA, 72 h; series mostly up to 28.7 µM. Summed up: as §1
Another experiment has as its system AA1029. The description is as above. As to conditions: P. falciparum in erythrocytes, SYBR Green DNA, 72 h; series mostly up to 28.7 µM. The procedure, abridged:
as §1

In a further experiment the test system is AS120. Described as above. To be noted: P. falciparum in erythrocytes, SYBR Green DNA, 72 h; series mostly up to 28.7 µM. The procedure, abridged: as §1
For a further experiment, the system named is ATS189. The description is as above. To be noted: P. falciparum in erythrocytes, SYBR Green DNA, 72 h; series mostly up to 28.7 µM. The procedure, abridged:
as §1

A further experiment deals with C2A. Described as above. To be noted: P. falciparum in erythrocytes, SYBR Green DNA, 72 h; series mostly up to 28.7 µM. The procedure, abridged: as §1
For another experiment, the system named is CP185. The experiment is described as above. To be noted: P. falciparum in erythrocytes, SYBR Green DNA, 72 h; series mostly up to 28.7 µM. The procedure, abridged: as §1
For the next experiment, the system named is CP191. Described as above. To be noted: P. falciparum in erythrocytes, SYBR Green DNA, 72 h; series mostly up to 28.7 µM. The procedure, abridged: as §1
In a further experiment the test system is CP192. Described as above. To be noted: P. falciparum in erythrocytes, SYBR Green DNA, 72 h; series mostly up to 28.7 µM. The procedure, abridged: as §1
A further experiment relates to CP194. The experiment is described as above. To be noted: P. falciparum in erythrocytes, SYBR Green DNA, 72 h; series mostly up to 28.7 µM. Summed up: as §1
In the next experiment the test system is CP211. The experiment is described as above. To be noted: P. falciparum in erythrocytes, SYBR Green DNA, 72 h; series mostly up to 28.7 µM. Summed up: as §1
For the next experiment, the system named is CP217. Described as above. To be noted: P. falciparum in erythrocytes, SYBR Green DNA, 72 h; series mostly up to 28.7 µM. The procedure, abridged: as §1
The subject of a further experiment is CP237. The experiment is described as above. As to conditions: P. falciparum in erythrocytes, SYBR Green DNA, 72 h; series mostly up to 28.7 µM. The procedure, abridged:
as §1

The next experiment deals with CP238. The experiment is described as above. As to conditions: P. falciparum in erythrocytes, SYBR Green DNA, 72 h; series mostly up to 28.7 µM. Summed up:
as §1

Another experiment has as its system CP247. The description is as above. To be noted: P. falciparum in erythrocytes, SYBR Green DNA, 72 h; series mostly up to 28.7 µM. The procedure, abridged: as §1
Another experiment concerns CP252. The experiment is described as above. As to conditions: P. falciparum in erythrocytes, SYBR Green DNA, 72 h; series mostly up to 28.7 µM. The procedure, abridged: as §1
The test system of another experiment is CP286. The description is as above. To be noted: P. falciparum in erythrocytes, SYBR Green DNA, 72 h; series mostly up to 28.7 µM. Summed up: as §1
A further experiment concerns Dd2. The experiment is described as above. As to conditions: P. falciparum in erythrocytes, SYBR Green DNA, 72 h; series mostly up to 28.7 µM. Summed up: as §1
The next experiment concerns P94_40. Described as above. To be noted: P. falciparum in erythrocytes, SYBR Green DNA, 72 h; series mostly up to 28.7 µM. The procedure, abridged:
as §1

Setting [3] is: at 28.7 µM (top of the series), parasite line A.
[4] abbreviates: at 28.7 µM (top of the series), parasite line B.

Records with an inconclusive call do not appear. A number with no mark means an inactive call. Activity calls are given as the source filed them. Calls come from the whole dose curve; as a rule, active = well fitted curve in the direction sought with a large enough effect; inconclusive = small, poorly fitted or top-dose-only effect, or another doubt; inactive = no such curve, though single readings can be large; an effect the other way counts as inactive or inconclusive.

Chain of ATP-dependent 6-phosphofructokinase (Trypanosoma brucei brucei) (O15648 whole entry, looked up): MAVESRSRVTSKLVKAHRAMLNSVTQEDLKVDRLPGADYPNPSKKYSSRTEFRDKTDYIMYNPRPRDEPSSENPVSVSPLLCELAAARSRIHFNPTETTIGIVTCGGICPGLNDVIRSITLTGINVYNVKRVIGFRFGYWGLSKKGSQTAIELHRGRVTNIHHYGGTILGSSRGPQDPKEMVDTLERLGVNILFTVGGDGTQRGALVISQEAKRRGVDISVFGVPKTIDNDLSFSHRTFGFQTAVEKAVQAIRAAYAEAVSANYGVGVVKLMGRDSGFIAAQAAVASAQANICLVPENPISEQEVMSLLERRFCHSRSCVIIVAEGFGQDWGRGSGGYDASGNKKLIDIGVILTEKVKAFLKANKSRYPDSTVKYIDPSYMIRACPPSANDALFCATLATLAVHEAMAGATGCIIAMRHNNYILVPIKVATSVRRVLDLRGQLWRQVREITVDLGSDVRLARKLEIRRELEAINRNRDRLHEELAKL

With `C=C(NCc1ccccc1)c1ccccc1O`, the Potency entry (in [1]; with 3D7; in the experiment on AA1029; in the experiment on AS120; in the experiment with ATS189; with C2A) was “inactive” throughout. The Potency entry with CP185, in the experiment on CP191, with CP192, in the experiment with CP194, with CP211 and in the experiment with CP217 was “inactive” each time. Also, the Potency entry in the experiment with CP237, with CP238, with CP247, in the experiment on CP252, in the experiment on CP286 and in the experiment with Dd2 was “inactive” throughout. In addition, in the experiment with P94_40, the Potency result is “inactive”. In addition, the activity, negative = inhibition in [2] (setting [3]) was 12.8%; in experiment [2] (setting [4]) it was 10.7%.
As to `CO[C@H]1C[C@@H]2CC[C@@H](C)[C@@](O)(O2)C(=O)C(=O)N2CCCC[C@H]2C(=O)O[C@H]([C@H](C)C[C@@H]2CC[C@@H](O)[C@H](OC)C2)CC(=O)[C@H](C)/C=C(\C)[C@@H](O)[C@@H](OC)C(=O)[C@H](C)C[C@H](C)/C=C/C=C/C=C/1C`, the Potency result in experiment [1] was “inactive”. Also, the Potency in [2] (parasite line A) was 3.55 µM (active); in experiment [2] (parasite line B) it was 1.78 µM (active); with 3D7, 2.82 µM (active); with AA1029 it was 2.51 µM (active); in the experiment on AS120, 1.78 µM (active); in the experiment with ATS189 it was 3.55 µM (active). The Potency with C2A was 3.55 µM (active); with CP185, 5.62 µM (active); in the experiment on CP191, 2.24 µM (active); in the experiment with CP192 it was 4.78 µM (active); with CP194 it was 3.38 µM (active); with CP211, 4.26 µM (active). The Potency in the experiment on CP217 was 3.16 µM (active); in the experiment on CP237 it was 5.01 µM (active); in the experiment with CP238, 3.98 µM (active); in the experiment with CP247 it was 3.55 µM (active); in the experiment on CP252 it was 2.82 µM (active); with CP286, 5.01 µM (active). In addition, the Potency in the experiment with Dd2 is 2.82 µM (active); in the experiment with P94_40, 2.24 µM (active).
Regarding `Cc1ccc(/C=C2/C(=O)C3(C)CCC2C3(C)C)cc1` (stereo not given), the Potency result (in experiment [1]; in the experiment on 3D7; in the experiment with AA1029; with AS120; with ATS189; in the experiment with C2A) was “inactive” each time. Also, the Potency result with CP185, in the experiment with CP191, in the experiment on CP192, with CP194, with CP211 and in the experiment on CP217 was “inactive” throughout. Besides, the Potency result with CP237, in the experiment on CP238, in the experiment on CP247, in the experiment with CP252, in the experiment with CP286 and in the experiment on Dd2 was “inactive” in each case. In addition, the Potency result with P94_40 is “inactive”. The activity, negative = inhibition was 14.8% in [2] (setting [3]) and 12% in [2] (setting [4]).
Regarding `NC(=O)OC[C@@H]1[C@H](NC(=O)/C(=N/OCC(=O)O)c2csc(N)n2)C(=O)N1S(=O)(=O)O`, the Potency entry (in experiment [1]; with 3D7; in the experiment on AA1029; in the experiment on AS120; in the experiment with ATS189; with C2A) was “inactive” each time. In addition, the Potency result with CP185, with CP191, in the experiment with CP192, with CP194, in the experiment on CP211 and in the experiment with CP217 was “inactive” in each case. The Potency entry in the experiment on CP237, in the experiment with CP238, in the experiment with CP247, in the experiment on CP252, with CP286 and in the experiment with Dd2 was “inactive” in each case. Also, the Potency result in the experiment with P94_40 was “inactive”. In addition, the activity, negative = inhibition is -1.72% in experiment [2] (setting [3]) and 1.04% in experiment [2] (setting [4]).
Consider `CC(=O)N[C@H]1[C@H](O[C@@H]2c3ccc(c(Cl)c3)Oc3cc4cc(c3O[C@@H]3O[C@H](CO)[C@@H](O)[C@H](O)C3C)Oc3ccc(cc3Cl)C[C@H]3NC(=O)[C@@H](N)c5ccc(O)c(c5)Oc5cc(O)cc(c5)[C@H](NC3=O)C(=O)N[C@H]4C(=O)N[C@H]3C(=O)N[C@@H]2C(=O)N[C@@H](C(=O)O)c2cc(O)cc(O[C@H]4O[C@H](CO)[C@@H](O)C(O)[C@@H]4O)c2-c2cc3ccc2O)O[C@H](CO)[C@@H](O)[C@@H]1O` (stereo not given in full), for which the Potency entry (in [1]; in the experiment with 3D7; in the experiment with AA1029; with AS120; with ATS189; in the experiment on C2A) was “inactive” throughout. Besides, the Potency result with CP185, in the experiment on CP191, in the experiment on CP192, in the experiment with CP194, in the experiment with CP211 and in the experiment with CP217 was “inactive” throughout. Moreover, the Potency entry in the experiment on CP237, in the experiment on CP238, in the experiment on CP247, in the experiment with CP252, with CP286 and in the experiment on Dd2 was “inactive” throughout. For the same compound, the Potency result in the experiment with P94_40 was “inactive”. In addition, the activity, negative = inhibition in [2] (at 12.8 µM (top of the series), parasite line A) was -7.42%; in experiment [2] (at 12.8 µM (top of the series), parasite line B) it was 7.54%.
